# Source: PubChem (National Center for Advancing Translational Sciences (NCATS))
# Hits are enriched below; roughly 19% of the tested compounds scored in any of these assays.
# HT1080NT lethal – qHTS for induction of synthetic lethality in tumor cells producing 2HG: qHTS for the HT-1080-NT fibrosarcoma cell line; AID 686970, 2013; Potency, µM (series often up to 46.1 µM), inactives show at the top dose activity, negative = less viability, hits mostly cytotoxic; HT-1080-NT fibrosarcoma viability, CellTiter-Glo ATP luminescence, 48 h; 1.6% of 360,000 active;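 further: NT is the 2HG producing partner of a matched IDH1 knockdown line; potency means the concentration at half of the fitted maximal effect; 0% = DMSO-treated cells and -100% = media-only wells without cells; nearly all actives have a fitted effect of over 55% in size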
#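 Toxicity toward the 2HG-producing NT line was scored as %Activity, normalised to DMSO and no-cell wells, from CellTiter-Glo luminescence after 48 hours' treatment.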
# TDP1 cell CPT – qHTS for Inhibitors of human tyrosyl-DNA phosphodiesterase 1 (TDP1): qHTS in cells in presence of CPT; 12% of 420,000 active; chicken DT40 Tdp1-/-;hTDP1 cells + 20 nM CPT, ATP luminescence, 48 h; AID 686979, 2013; Potency, µM (series often up to 46.2 µM), inactives show at the top dose activity change, negative = growth inhibition, usual class: inhibitors; further: potency means the concentration at half of the fitted maximal effect; nearly all actives have a fitted effect of over 55% in size
#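 Chicken DT40 Tdp1-/- cells complemented with human TDP1, 400 cells/well, exposed to compounds plus 20 nM camptothecin for at least 48 h at 37 C; viability read as ATP content by CellTiter-Glo luminescence.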
# ELG1 repair inh – qHTS screen for small molecules that inhibit ELG1-dependent DNA repair in human embryonic kidney (HEK293T) cells expressing luciferase-tagged ELG1; HEK293T ELG1-luciferase reporter, luminescence, 16 h; DNA damage induced by 5-fluorouridine; Potency, µM (series often up to 46.1 µM), for inactives: at the top dose activity change, negative = inhibition, most hits filed as inhibitors; 2.3% of 330,000 active; further: potency means the concentration at half of the fitted maximal effect; nearly all actives have a fitted effect of over 55% in size
#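 Luminescence from the luciferase reporter, measured 30 min after ONE-Glo reagent at room temperature, was the read-out. Beforehand, 2,000 cells per well were exposed for 16 hr at 37 °C to 5-fluorouridine together with compound or vehicle.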
# IL-1B inflam inh – qHTS for Inhibitors of Inflammasome Signaling: IL-1-beta AlphaLISA Primary Screen. THP-1 LPS/ATP IL-1B secretion, AlphaLISA, 16 h; active compounds read low. activity change, % at 57.5 µM. 4.7% of 360,000 active; in the data active means activity change below about -50%; inconclusive means mostly about -30% to -49%
#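 Secreted IL-1B measured by AlphaLISA bead assay after 16 h compound exposure of THP-1 cells; compounds (final up to 57.5 uM) added 1 h before LPS (250 ng/mL) and ATP (1.25 mM) stimulation; lower signal means less secretion.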
# HT1080 IDH1KD tx – qHTS for induction of synthetic lethality in tumor cells producing 2HG: qHTS for the HT-1080-IDH1KD cell line; HT-1080 IDH1 knockdown viability, ATP luminescence, 48 h; Potency, µM (series often up to 46.1 µM), for the others: at the highest dose activity, negative = toxicity, most hits filed as cytotoxic; 2% of 360,000 active;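 further: potency means the concentration at half of the fitted maximal effect; 0% = DMSO wells and -100% = cell-free medium wells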
#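 Luminescent ATP read-out (CellTiter-Glo, 10 min at room temperature) after 48 h compound exposure at 37 °C gave viability of IDH1-knockdown HT-1080 cells. Activity was normalised to DMSO and cell-free wells, then fitted as concentration-response curves.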
# TDP1 cell noCPT – qHTS for Inhibitors of human tyrosyl-DNA phosphodiesterase 1 (TDP1): qHTS in cells in absence of CPT; 15% of 420,000 active; AID 686978, 2013; DT40 Tdp1-/- hTDP1 cells, no CPT, ATP luminescence, 48 h; Potency, µM (series often up to 46.2 µM), inactives show at the highest dose activity change, negative = growth inhibition, most hits filed as inhibitors; further: potency means the concentration at half of the fitted maximal effect; nearly all actives have a fitted effect of over 55% in size
#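 Compound effects on proliferation are scored in DT40 Tdp1-/-;hTDP1 cells in the absence of CPT. ATP levels (CellTiter-Glo luminescence) are recorded after a ≥48 hr, 37 °C incubation.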
# Active calls of the source: *; ? = inconclusive; nt = not tested or not shown; [ ] = another dose, or the depositor's remark. Unless noted, the call rests on the fitted dose curve; in most records, active means well fitted curve in the direction sought with a large enough effect; inconclusive means small, poorly fitted or top-dose-only effect, or another doubt; inactive means no such curve, though single readings can be large; an effect the other way counts as inactive or inconclusive. Unless noted, on the % scale 0 is the no-effect control and ±100 the full control effect.
SMILES,HT1080NT lethal,TDP1 cell CPT,ELG1 repair inh,IL-1B inflam inh,HT1080 IDH1KD tx,TDP1 cell noCPT
CCc1cc(C(=O)NC2CCCc3c2cnn3-c2cccc(C)c2C)n(C)n1 (stereo unspecified),-6%,0.21µM*,?,?,?,0.16µM*
CCc1nnc(N/N=C/c2ccc(N3CCC(C)CC3)c([N+](=O)[O-])c2)n1N,?,?,-1%,59,33µM*,?
COc1ccc(-c2cc(C(=O)N3CCCCCC3)c3ccccc3n2)cc1OC,-1%,?,nt,?,1%,?
Cc1ccc(-c2noc(CCC(=O)Nc3cccc(C(=O)NC4CC4)c3)n2)cc1,1%,-8%,nt,-1,-1%,?
CCC1Cc2[nH]c(=S)[nH]c(=O)c2C(c2ccc(F)cc2)O1 (stereo unspecified),-1%,7%,nt,13,16%,10%
C[C@H](CO)N1C[C@H](C)[C@@H](CN(C)Cc2ccc(C(=O)Nc3ccccc3N)cc2)Oc2c(NC(=O)C3CCCCC3)cccc2C1=O,-10%,15µM*,?,-22,-1%,15µM*
CCOC(=O)c1ccccc1NC(=O)c1nn(C)c2c1COc1ccccc1-2,nt,-3%,nt,nt,nt,-27%
CCOc1cc(N2CCOCC2)c(OCC)cc1NC(=O)C(NC(=O)c1c(F)cccc1F)C(C)C (stereo unspecified),2%,?,nt,1,0%,9.2µM*
Cc1ccc(S(=O)(=O)CCC(=O)c2cccc([N+](=O)[O-])c2)cc1,?,2.1µM*,?,-98*,6.5µM*,2.6µM*
NNc1nc(-c2ccccc2)nc(-c2ccccc2)c1Br,9%,?,nt,-2,-1%,8.2µM*
Cc1ccc(S(=O)(=O)CCC(=O)Nc2ccccc2C)cc1,0%,?,6%,12,3%,23µM*
CCOc1ccc(NC(=O)CSc2cn(CC(=O)N3CCOCC3)c3ccccc23)cc1,nt,?,nt,nt,nt,-29%
CC(C)c1ccc(S(=O)(=O)c2nnn3c2nc(N2CCCC2)c2sccc23)cc1,nt,24%,nt,nt,nt,10%
C[C@@H]1CN([C@@H](C)CO)C(=O)CCCn2nncc2CO[C@@H]1CN(C)S(=O)(=O)c1cn(C)cn1,12%,-2%,nt,4,-11%,7%
CCN(CC)S(=O)(=O)c1cccc(NC(=O)COC(=O)c2[nH]c(C)c(C(C)=O)c2C)c1,0%,1.8µM*,nt,53,?,1µM*
Cc1ccc2nc3c(c(Nc4ccccc4)c2c1)CCC3,?,?,-29%,nt,?,?
O=S(=O)(Nc1c(S(=O)(=O)c2ccccc2)c2nc3ccccc3nc2n1C1CCCCC1)c1ccccc1,?,9.2µM*,1%,-69*,16µM*,5.2µM*
CC(=O)NCCNC(=O)C1(C)Cc2c(-c3cccc(C(N)=O)c3)ccnc2O1 (stereo unspecified),4%,-7%,nt,-11,6%,-4%
C/C=C/c1cccc(-c2nc(C(=O)NC3CCC3)cc3c2[C@@H](CCO)N(S(=O)C(C)(C)C)C3)c1 (stereo partly specified),5%,?,nt,nt,-3%,?
COc1ccc(C(=O)OCC(=O)N(Cc2ccccc2)Cc2ccccc2)c(O)c1,2%,?,nt,17,2%,18µM*
Cc1cccc(-n2ncc3c(NCc4ccco4)ncnc32)c1,?,13µM*,?,-9,?,12µM*
COc1c(C)cc(C(=O)C2CCCN(C(=O)c3cc(C)on3)C2)cc1C (stereo unspecified),-3%,?,?,-7,-24%,?
Cc1ccc(S(=O)(=O)N/N=C/c2ccccc2F)cc1[N+](=O)[O-],10%,-7%,6%,-6,10%,-1%
CSc1ccc(/C=N/NC(=O)c2ccc(C)c(C)c2)cc1,-10%,?,-1%,-17,-9%,23µM*
Cc1cccc2c1N(C(=O)CN1C(=O)c3ccccc3C1=O)C(C)(C)c1ssc(=S)c1-2,4%,-12%,2%,-14,3%,-11%
SMILES,HT1080NT lethal,TDP1 cell CPT,ELG1 repair inh,IL-1B inflam inh,HT1080 IDH1KD tx,TDP1 cell noCPT
CC(C)c1ccc(C2=CC(c3cccc(Cl)c3)n3ncnc3N2)cc1 (stereo unspecified),nt,?,nt,nt,nt,23µM*
O=C(C[n+]1cccc(Cl)c1)c1ccc(F)cc1,nt,-2%,nt,nt,nt,-18%
CC(C)(C)N(Cc1ccccc1)C(=O)CSc1nnc(CNc2ccc(F)cc2)o1,-4%,11µM*,nt,-6,?,?
COc1c(-c2coc3cc4c(cc3c2=O)CC(OC(C)=O)C(C)(C)O4)ccc2c1C=CC(C)(C)O2 (stereo unspecified),nt,1.3µM*,nt,nt,nt,0.92µM*
CC(=O)Cn1cnc2c(cnn2-c2ccc(C)c(C)c2)c1=O,1%,?,?,39,6%,?
CCn1cc2nc(SCC(=O)Nc3ccc(OC)cc3OC)n(Cc3ccc(OC)cc3)c(=O)c2n1,3.7µM*,4.1µM*,-11%,6,5.2µM*,2.6µM*
CCC(=O)N[C@@H]1c2ccccc2C2(CCN(Cc3ccccn3)CC2)[C@H]1OC,nt,6%,nt,nt,nt,-6%
Cc1oc2ncn(C)c(=O)c2c1C(=O)NCCCN1CCCCC1C (stereo unspecified),nt,5%,nt,nt,nt,-21%
COCCNC(=O)c1ccc(NC(=O)N2CCCCc3ccccc32)cc1,nt,-5%,nt,nt,nt,-10%
O=C1CCN(CCc2ccccc2)CCN1[C@H](CSc1ccccc1)c1ccccc1,-8%,11µM*,8%,25,3%,11µM*
CSc1nc(N(C)NC(=O)c2ccc(Cl)cc2)c2ccccc2n1,0.73µM*,0.26µM*,-20%,0,?,0.33µM*
CCOc1ccccc1NC(=S)/C(=C(\[O-])c1ccc2c(c1)OCCO2)[n+]1ccc(CC)cc1,-7%,21µM*,?,-12,-1%,nt
Cc1ccc(C(C)(C)C)cc1S(=O)(=O)Nc1ncnc2sccc12,1%,-1%,-4%,59,2%,1%
